# Results published in PubChem BioAssay.
# Values without a mark were called inactive.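 Rule for the calls, unless noted: active = viability at or below 27.92% in each of two runs, the all-compound median minus 4 SD; inconclusive = no clear call, values can overlap the other calls; inactive = the rest.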 Inconclusive results are not listed.
# Assay: growth suppression of PTEN-deleted HCT116, pilot screen, cell-based, HCT116 clonal line, CellTiter-Glo (AID 824);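 note: 0% = 20 µM Hyamine control and 100% = vehicle cell control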
# Conditions: 60 h, at 10 µM, hits give low values
row,Compound,viability
1,COc1ccc(C2C(C(=O)NCC3CCCO3)c3cc(OC)c(OC)cc3C(=O)N2C)cc1OC (stereo not given),99.7%
2,CC(=O)CCS(=O)(=O)c1ccc(C)c(C)c1,90.2%
3,CC1(C)NC(=O)N(CC(O)COc2ccc(N3C(=O)c4ccccc4C3=O)cc2)C1=O (stereo not given),96.5%
4,CCOc1ccc(N=Cc2c(O)cc(C)oc2=O)cc1,101%
5,O=C(Nc1ccccc1O)c1ccccc1O,63.3%
6,c1ccc(CSc2nnc(-c3ccncc3)o2)cc1,96.3%
7,Cc1nccn1-c1c2c(c(C#N)c3nc4ccccc4n13)CCC2,93.1%
8,CCOC(=O)N1CCN(C(=O)C(C)(C)Oc2ccc(Cl)cc2)CC1,96.1%
9,Cc1c(NC(=O)Oc2ccccc2)sc(=S)n1C,98.2%
10,CCO/C(C)=C1\C(=O)N(CC)c2ccccc21,97.2%
11,CCOC(=O)C1CCN(c2c(N3CCN(Cc4ccccc4)CC3)c(=O)c2=O)CC1,86.3%
12,Cn1c2c(c3ccccc31)CC/C2=N\O,99%
13,CSC1=NCCN1C(=O)c1cccs1,99.3%
14,COC(=O)C1=C(C)Nc2ccc(C)cc2S1,100%
15,Cc1csc2nc(CNS(=O)(=O)c3ccc4c(c3)OCCO4)cn12,85.7%
16,COc1ccc(-c2cn3c(C)c(C(=O)NCc4ccc5c(c4)OCO5)sc3n2)cc1,100%
17,O=C(c1ccc(Br)o1)N1CCN=C1SCc1cccnc1,87.6%
18,O=C1CC(c2ccc(S(=O)(=O)NCc3ccncc3)cc2)CN1 (stereo not given),97.2%
19,COc1ccc(Cl)cc1Nc1cc(C)nc2nc(C)nn12,94.8%
20,COc1ccccc1NC(=O)CSc1nnc(-c2ccccn2)n1Cc1ccco1,96.8%

row,Compound,viability
1,Cc1ccccc1NC(=O)CCN1CCN(Cc2ccccc2)CC1,89.6%
2,O=C(c1ccc(CN2CCOCC2)cc1)N1CCN(Cc2ccccc2)CC1,97.9%
3,CCCCCC(C)n1[nH]c(=O)c2c(C)cc(C)nc21 (stereo not given),96.2%
4,CN1CCN(Cc2nc3c(c(=O)n(C)c(=O)n3C)n2CCc2ccccc2)CC1,103%
5,O=C(COc1cccc2ccccc12)N1CCN(c2ccccc2)CC1,89%
6,CCC(C)NC(=O)C1CN(S(=O)(=O)c2ccccc2)CCN1S(=O)(=O)c1ccccc1 (stereo not given),92.9%
7,COc1cc(C2N(c3ccc(Cl)cc3)C(=O)C3CCCN32)cc(OC)c1OC (stereo not given),97.6%
8,CC1CN(c2ncnc3c2cnn3-c2ccc(Cl)cc2)CC(C)O1 (stereo not given),88.4%
9,Cn1c(C(=O)NCc2cccs2)cc2c(=O)n(C)c3ccccc3c21,98.1%
10,O=C1C2CCCN2C(c2ccc(Br)cc2)N1c1ccc(F)cc1 (stereo not given),90%
11,N=c1n(-c2ccccc2)c(O)cc(=O)n1-c1ccccc1,99.5%
12,Cc1ccccc1-c1ccc(Nc2ccc(C(=O)N3CCOCC3)cc2)nn1,97.2%
13,Cc1ccccc1CSc1nnc(-c2ccco2)n1Cc1ccco1,82.4%
14,CCN1CCN(CC(=O)Nc2ccc3c(c2)OCCO3)C(=O)C1=O,103%
15,CCN(CC)S(=O)(=O)c1ccc(C(=O)OCC(=O)N2CCN(C(=O)c3ccco3)CC2)cc1,93.6%
16,CCCCNC(=O)CS(=O)Cc1nc(-c2cccs2)oc1C (stereo not given),95.7%
17,Cn1c(=O)c(C(=O)Nc2ncccn2)c(O)c2ccccc21,89.5%
18,CCOc1cc(C2NC(=O)NC(O)(C(F)(F)F)C2C(=O)c2ccc(Cl)cc2)ccc1O (stereo not given),94.3%
19,CC(C)(CC(=O)O)Cc1nc(-c2ccc(Cl)cc2)no1,93.2%
20,COc1ccc(C2C(C#N)=C(N)Oc3n[nH]c(C)c32)cc1Cn1nnc2ccccc21 (stereo not given),77.9%

# Assay: inhibitors of the yeast RAM network, pilot screen, dse1pr::URA3 reporter, 5-FOA selection (AID 869;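 active = inhibition over a set limit, the all-compound mean plus 3 SD, in both replicate runs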;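 note: 0% = DMSO wells with no growth and 100% = 10 µM 1-NA-PP1 with full growth; RAM network block rescues cells from 5-FOA so hits raise OD615 growth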)
# Conditions: S. cerevisiae dse1pr::URA3 5-FOA growth, OD615, 2 d; at 10 µM; hits give high values; strain carries analog-sensitive mutant Cbk1 kinase
row,Compound,inhibition
1,COc1ccc(C2C(C(=O)NCC3CCCO3)c3cc(OC)c(OC)cc3C(=O)N2C)cc1OC (stereo not given),1.46%
2,CC(=O)CCS(=O)(=O)c1ccc(C)c(C)c1,0.885%
3,CC1(C)NC(=O)N(CC(O)COc2ccc(N3C(=O)c4ccccc4C3=O)cc2)C1=O (stereo not given),1.87%
4,CCOc1ccc(N=Cc2c(O)cc(C)oc2=O)cc1,1.21%
5,O=C(Nc1ccccc1O)c1ccccc1O,-0.42%
6,c1ccc(CSc2nnc(-c3ccncc3)o2)cc1,0.73%
7,Cc1nccn1-c1c2c(c(C#N)c3nc4ccccc4n13)CCC2,2.08%
8,CCOC(=O)N1CCN(C(=O)C(C)(C)Oc2ccc(Cl)cc2)CC1,0.28%
9,Cc1c(NC(=O)Oc2ccccc2)sc(=S)n1C,1.32%
10,CCO/C(C)=C1\C(=O)N(CC)c2ccccc21,-0.745%
11,CCOC(=O)C1CCN(c2c(N3CCN(Cc4ccccc4)CC3)c(=O)c2=O)CC1,1.52%
12,Cn1c2c(c3ccccc31)CC/C2=N\O,1%
13,CSC1=NCCN1C(=O)c1cccs1,1.11%
14,COC(=O)C1=C(C)Nc2ccc(C)cc2S1,1.25%
15,Cc1csc2nc(CNS(=O)(=O)c3ccc4c(c3)OCCO4)cn12,3.93%
16,COc1ccc(-c2cn3c(C)c(C(=O)NCc4ccc5c(c4)OCO5)sc3n2)cc1,3.06%
17,O=C(c1ccc(Br)o1)N1CCN=C1SCc1cccnc1,2.11%
18,O=C1CC(c2ccc(S(=O)(=O)NCc3ccncc3)cc2)CN1 (stereo not given),1.73%
19,COc1ccc(Cl)cc1Nc1cc(C)nc2nc(C)nn12,-0.515%
20,COc1ccccc1NC(=O)CSc1nnc(-c2ccccn2)n1Cc1ccco1,1.23%

row,Compound,inhibition
1,Cc1ccccc1NC(=O)CCN1CCN(Cc2ccccc2)CC1,1.85%
2,O=C(c1ccc(CN2CCOCC2)cc1)N1CCN(Cc2ccccc2)CC1,0.83%
3,CCCCCC(C)n1[nH]c(=O)c2c(C)cc(C)nc21 (stereo not given),0.47%
4,CN1CCN(Cc2nc3c(c(=O)n(C)c(=O)n3C)n2CCc2ccccc2)CC1,0.895%
5,O=C(COc1cccc2ccccc12)N1CCN(c2ccccc2)CC1,2.06%
6,CCC(C)NC(=O)C1CN(S(=O)(=O)c2ccccc2)CCN1S(=O)(=O)c1ccccc1 (stereo not given),0.14%
7,COc1cc(C2N(c3ccc(Cl)cc3)C(=O)C3CCCN32)cc(OC)c1OC (stereo not given),2.28%
8,CC1CN(c2ncnc3c2cnn3-c2ccc(Cl)cc2)CC(C)O1 (stereo not given),1.4%
9,Cn1c(C(=O)NCc2cccs2)cc2c(=O)n(C)c3ccccc3c21,2.62%
10,O=C1C2CCCN2C(c2ccc(Br)cc2)N1c1ccc(F)cc1 (stereo not given),2.89%
11,N=c1n(-c2ccccc2)c(O)cc(=O)n1-c1ccccc1,0.73%
12,Cc1ccccc1-c1ccc(Nc2ccc(C(=O)N3CCOCC3)cc2)nn1,1.39%
13,Cc1ccccc1CSc1nnc(-c2ccco2)n1Cc1ccco1,0.145%
14,CCN1CCN(CC(=O)Nc2ccc3c(c2)OCCO3)C(=O)C1=O,0.675%
15,CCN(CC)S(=O)(=O)c1ccc(C(=O)OCC(=O)N2CCN(C(=O)c3ccco3)CC2)cc1,1.86%
16,CCCCNC(=O)CS(=O)Cc1nc(-c2cccs2)oc1C (stereo not given),1.57%
17,Cn1c(=O)c(C(=O)Nc2ncccn2)c(O)c2ccccc21,0.475%
18,CCOc1cc(C2NC(=O)NC(O)(C(F)(F)F)C2C(=O)c2ccc(Cl)cc2)ccc1O (stereo not given),1.62%
19,CC(C)(CC(=O)O)Cc1nc(-c2ccc(Cl)cc2)no1,0.855%
20,COc1ccc(C2C(C#N)=C(N)Oc3n[nH]c(C)c32)cc1Cn1nnc2ccccc21 (stereo not given),1.26%
